{
  "source": "PubChem BioAssay (Tox21)",
  "note": "The source made the active and inactive calls. Calls follow the shape of the dose curve; as a rule, active = well fitted curve in the direction sought with a large enough effect in the repeat runs; inconclusive = weak or mixed curves; inactive = flat fitted curve, though single readings scatter. % is scaled to controls: 0 for no effect and ±100 for the full control effect.",
  "data": [
    {"test": "qHTS assay to test for compound auto fluorescence at 460 nm (blue) in HepG2 cell free culture (AID 720685)", "settings": "Cell-free culture medium, blue autofluorescence 405/460 nm; series mostly up to 91.3 µM", "text": "U.S. Tox21 Program National Center for Advancing Translational Sciences [NCATS] NIH Chemical Genomics Center [NCGC] U.S. Environmental Protection Agency [EPA] National Institutes of Environmental Health Sciences [NIEHS] National Toxicology Program [NTP] U.S. Food and Drug Administration [FDA] Tox21 Assay Overview: Compound auto fluorescence often interferes with screening of the compound library against various biological targets and signaling pathways. Some of these compounds may have fluorophoric properties. Such properties may interfere with the assay outputs resulting in false positives and/or negatives. To decrease such complications and ensure the compound activities are relevant in terms of biological response, the Tox21 10K compound library was screened for auto fluorescence. From the fluorophores used as reporter signals in our screening assays, the auto fluorescence equivalencies of compounds against three fluorophores have been evaluated: Triamterene, Fluorescein and Rose Bengal sodium for blue, green and red fluorescence, respectively. The fluorescence intensities were measured using Excitation/Emission wavelengths at 405/460nm, 485/535nm and 540/590nm for blue, green and red labels, respectively. This assay includes the blue fluorescence data.\nTox21 Assay Protocol Summary: 5 uL of culture medium (MEM containing 10% FBS) per well was dispensed into black wall/clear bottom 1536-well plates using a Multidrop Combi Dispenser (ThermoFisher Scientific, Waltham, MA). After 23 nL compound or DMSO vehicle was transferred into assay plate by a pintool work station (Kalypsys, San Diego, CA), fluorescence intensities in the assay plates were measured by an Envision (PerkinElmer, Shelton, CT) plate reader using three labels for measuring blue, green and red fluorescence at […] 460, 535 and 590nm respectively.", "values": [
      {"smiles": "BrCc1ccc(Br)cc1", "outcome": "inactive"},
      {"smiles": "O=C/C=C/c1ccco1", "outcome": "inactive"},
      {"smiles": "CC(C)(C)c1cc(O)ccc1O", "outcome": "inactive"},
      {"smiles": "O=C(Cl)/C=C/C(=O)Cl", "outcome": "inactive"},
      {"smiles": "CC(C)(C)C(=O)C(Cl)Cl", "outcome": "inactive"},
      {"smiles": "CC[C@H](O)C(C[C@H](C)N(C)C)(c1ccccc1)c1ccccc1", "outcome": "inactive"},
      {"smiles": "[O-][Br+2]([O-])O", "outcome": "inactive"},
      {"smiles": "CCCC(C)C1(CC)C(=O)N=C(S)NC1=O", "note": "(stereo not given)", "outcome": "inactive"},
      {"smiles": "CCCCCCCCBr", "outcome": "inactive"},
      {"smiles": "Clc1cc2c(cc1Cl)Oc1cc(Cl)c(Cl)cc1O2", "fluorescence, % of fluorescent control": "-0.0614% [at 0.37 µM] (inactive)"},
      {"smiles": "CCC(=O)OC1(c2ccccc2)CCN(C)CC1", "outcome": "inactive"},
      {"smiles": "BrCC1CO1", "note": "(stereo not given)", "outcome": "inactive"},
      {"smiles": "CS(=O)(=O)Cl", "outcome": "inactive"},
      {"smiles": "COP(=O)(O)OC", "outcome": "inactive"},
      {"smiles": "CCC1(c2ccccc2)C(=O)N(COC)C(=O)N(COC)C1=O", "outcome": "inactive"},
      {"smiles": "CCOC(=O)c1ncn2c1CN(C)C(=O)c1c(I)cccc1-2", "outcome": "inactive"},
      {"smiles": "Cl/C=C/CCl", "outcome": "inactive"},
      {"smiles": "Clc1nc(Cl)nc(Nc2ccccc2Cl)n1", "outcome": "inactive"},
      {"smiles": "CS(=O)(=O)c1ccc(C(=O)C2C(=O)CCCC2=O)c(Cl)c1COCC(F)(F)F", "outcome": "inactive"},
      {"smiles": "Nc1c(Cl)c(F)nc(OCC(=O)O)c1Cl", "outcome": "inactive"},
      {"smiles": "CCN[C@H](C)Cc1cccc(C(F)(F)F)c1", "outcome": "inactive"},
      {"smiles": "C=C(Cl)CSC(=S)N(CC)CC", "outcome": "inactive"},
      {"smiles": "C/C(=N\\NC(=O)Nc1cc(F)cc(F)c1)c1ncccc1C(=O)O", "outcome": "inactive"},
      {"smiles": "CC[C@H](N)c1ccccc1", "outcome": "inactive"},
      {"smiles": "Oc1ccc2c3c1O[C@H]1[C@@H](O)C=C[C@H]4[C@@H](C2)NCC[C@@]341", "outcome": "inactive"},
      {"smiles": "CC[C@@H](CO)NC(=O)[C@@H]1C=C2c3cccc4c3c(cn4C)C[C@H]2N(C)C1", "outcome": "inactive"},
      {"smiles": "O=C1C2CC=CCC2C(=O)N1SC(Cl)(Cl)Cl", "note": "(stereo not given)", "outcome": "inactive"},
      {"smiles": "COc1cc(CC(C)N)cc(OC)c1OC", "note": "(stereo not given)", "outcome": "inactive"},
      {"smiles": "C(COCC1CO1)OCC1CO1", "note": "(stereo not given)", "outcome": "inactive"},
      {"smiles": "O=P(O)(O)c1ccccc1", "outcome": "inactive"},
      {"smiles": "COc1ccc(C=O)cc1O", "outcome": "inactive"},
      {"smiles": "O=C(O)C(F)(F)C(F)(F)C(F)(F)C(F)(F)C(F)(F)C(F)(F)F", "outcome": "inactive"},
      {"smiles": "CC(=O)CN(CC(C)=O)N=O", "outcome": "inactive"},
      {"smiles": "CC(C)c1ccc(O)cc1", "outcome": "inactive"},
      {"smiles": "CCCOC(=O)Cc1ccc(OCC(=O)N(CC)CC)c(OC)c1", "outcome": "inactive"},
      {"smiles": "CCCC(C)(COC(N)=O)COC(N)=O", "outcome": "inactive"},
      {"smiles": "CCOC1Oc2ccc(OS(C)(=O)=O)cc2C1(C)C", "note": "(stereo not given)", "outcome": "inactive"},
      {"smiles": "CNC(=O)Oc1ccccc1C(C)C", "outcome": "inactive"},
      {"smiles": "CC(C)C(C)(N)C#N", "note": "(stereo not given)", "outcome": "inactive"},
      {"smiles": "NCCOS(=O)(=O)O", "outcome": "inactive"}
    ]}
  ]
}
